# Screening data as filed in PubChem BioAssay.
# This is a sample that favours compounds with a hit; in the whole collection about 3.4% have one here.
# RGS12 GoLoco inh = qHTS Assay for Inhibitors of RGS12 GoLoco Motif Activity (Red Fluorophore) | 0.44% of 230,000 active | Potency, µM (doses to about 61.6 µM), for the others: at the top dose activity, negative = inhibition, most hits filed as inhibitors | Gai1:RGS12 GoLoco peptide FP, rhodamine, 10 min | AID 880, 2007; active = well fitted inhibition curve with a large enough effect, not every such curve was filed as active; inactive = no such curve, though single readings can be large or run the other way; also: nearly all actives have a fitted effect of over 30% in size
# Tau ThT inhib = qHTS for Inhibitors of Tau Fibril Formation, Thioflavin T Binding | AID 1460, 2008 | recombinant tau K18 P301L, heparin-induced fibrillization, ThT fluorescence | Potency, µM (highest dose often 57.4 µM), for the others: at the highest dose activity, negative = inhibition, usual class: inhibitors | Microtubule-associated protein tau (Homo sapiens), P10636 | 2.1% of 270,000 active; also: nearly all actives have a fitted effect of over 55% in size
# Target sequence (P10636 561-689 P618L limits assumed): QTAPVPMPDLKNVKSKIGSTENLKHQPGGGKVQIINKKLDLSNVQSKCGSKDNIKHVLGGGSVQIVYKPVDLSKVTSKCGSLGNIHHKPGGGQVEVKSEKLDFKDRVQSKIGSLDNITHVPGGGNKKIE
#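 Using a mix of unlabeled (15 uM) and Alexa 594-labeled (0.24 uM) tau K18 P301L, heparin-triggered fibrillization over 6 hr at 37 C was scored by ThT fluorescence.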
# JMJD2E inh = qHTS Assay for Inhibitors of Human Jumonji Domain Containing 2E (JMJD2E). JMJD2E catalytic domain, FDH-coupled NADH fluorescence (FDH is formaldehyde dehydrogenase). Potency, µM (top dose mostly 57.1 µM), inactives show top-dose activity change, negative = inhibition, hits mostly inhibitors. 1.6% of 230,000 active; active = well fitted inhibition curve with a large enough effect, not every such curve was filed as active; inconclusive = small, poorly fitted or top-dose-only effect, or another doubt; inactive = no such curve, though single readings can be large or run the other way;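 also: 0% = wells with enzyme and -100% = buffer wells without enzyme; nearly all actives have a fitted effect of over 50% in size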
# Target sequence (B2RXH2 1-337 limits assumed): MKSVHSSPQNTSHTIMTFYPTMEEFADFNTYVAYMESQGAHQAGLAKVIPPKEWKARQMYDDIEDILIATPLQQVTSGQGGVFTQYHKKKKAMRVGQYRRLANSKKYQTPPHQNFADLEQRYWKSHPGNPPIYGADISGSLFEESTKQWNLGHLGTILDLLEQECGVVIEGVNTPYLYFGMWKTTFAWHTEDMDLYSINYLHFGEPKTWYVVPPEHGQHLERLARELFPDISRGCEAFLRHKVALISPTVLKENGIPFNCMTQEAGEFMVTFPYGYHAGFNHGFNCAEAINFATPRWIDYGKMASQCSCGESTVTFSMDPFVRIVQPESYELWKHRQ
# Tau fluor cs = Counterscreen qHTS for Inhibitors of Tau Fibril Formation, Fluorescence Polarization. tau K18 P301L (four-repeat tau fragment) Alexa594 fluorescence, heparin fibrillization. Potency, µM (highest dose often 57.7 µM), for the others: at the highest dose activity change, negative = decrease. 0.93% of 280,000 active; also: nearly all actives have a fitted effect of over 55% in size
#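 Human K18 P301L tau (15 uM unlabeled plus 0.24 uM Alexa 594-labeled, final) in 100 mM sodium acetate pH 7 was mixed with compound and 20 uM heparin and incubated 6 hr at 37 C.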
# Tau FP inhib = qHTS for Inhibitors of Tau Fibril Formation, Fluorescence Polarization. AID 1468, 2008. Microtubule-associated protein tau (Homo sapiens), P10636. 0.39% of 280,000 active. Potency, µM (top dose mostly 57.7 µM), for inactives: at the highest dose activity, negative = inhibition, usual class: inhibitors. K18 P301L tau heparin fibrillization, Alexa594 FP, 6 h; also: nearly all actives have a fitted effect of over 55% in size
#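 K18 P301L tau (15 uM unlabeled/0.24 uM Alexa 594-labeled, final) + compound + heparin 20 uM final; 100 mM NaOAc pH 7; 6 hr 37 C; ThT 30 uM final added, 1 hr RT; FP ex 555/em 632 nm.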
# The depositor's hits bear a star; ? = inconclusive; · = no result shown; [ ] = another dose, or the depositor's remark. Unless noted, calls follow the shape of the dose curve; as a rule, active = well fitted curve in the direction sought with a large enough effect; inconclusive = small, poorly fitted or top-dose-only effect, or another doubt; inactive = no such curve, though single readings can be large; an effect the other way counts as inactive or inconclusive. Unless noted, % is scaled to controls: 0 for no effect and ±100 for the full control effect; potency is read from the fitted curve at half-maximal effect.
SMILES,RGS12 GoLoco inh,Tau ThT inhib,JMJD2E inh,Tau fluor cs,Tau FP inhib
O=C(Nc1c2c(nn1-c1ccc(Cl)cc1)CS(=O)(=O)C2)c1ccc(Br)cc1,·,-7%,·,-30%,-25%
COc1ccccc1N1CCN(C(=O)CCn2cnc3onc(-c4ccc(F)cc4)c3c2=O)CC1,·,-8%,·,-26%,7%
CCOC(=O)C1=C(CS(=O)(=O)c2ccc(F)c(C)c2)NC(=O)NC1c1ccc(F)c(F)c1 (stereo not drawn),·,-5%,·,-20%,-6%
Cc1cccc(Oc2cc(NC(=O)Cn3cnc([N+](=O)[O-])n3)cc([N+](=O)[O-])c2)c1,1%,0%,1%,?,4%
Cc1cc(/C=C2/C(=O)NN(c3ccccc3)C2=O)c(C)n1-c1ccc(O)cc1,8%,13µM*,-7%,-22%,11%
N#CC1=C(SCC(=O)c2ccccc2)NC2=C(C(=O)CCC2)C1c1ccco1 (stereo not drawn),68%,13µM*,?,-27%,32µM*
O=[N+]([O-])c1cccc(N/N=C/c2cccc(O)c2O)c1,11%,7.9µM*,14µM*,16µM*[quencher],5%
CCN(CC)S(=O)(=O)c1cccc(NC(=O)Nc2cccc(C(F)(F)F)c2)c1,-20%,-14%,-4%,?,7.9µM*
COc1ccc2ccccc2c1/C=N/NC(=S)Nc1cc(S(=O)(=O)N2CCOCC2)ccc1N1CCOCC1,-9%,4%,?,-11%,-10%
CCOC(=O)c1scc(-c2ccccc2)c1S(=O)(=O)N1CCN(c2ccccc2OC)CC1,·,-3%,·,-7%,0%
Cc1ccc(S(=O)(=O)NC2=C(N3CCN(Cc4ccccc4)CC3)C(=O)c3ccccc3C2=O)cc1,6%,?,-1%,-25%,6%
Cc1c(Cl)cccc1-n1nc(C)c2c(C)cc(=O)n(CC(=O)N3CCCc4ccccc43)c21,·,-17%,·,-9%,-6%
Cc1cccc2c1NC(=O)/C2=C\C(=O)c1cccs1,-7%,22µM*,1%,-26%,6%
COc1cc(C2C(=O)N(C3CCCCC3)CC(=O)N2Cc2ccc(C)cc2)ccc1OC(C)C (stereo not drawn),·,-5%,·,-9%,0%
Clc1ccc(-c2cnn3c(-c4ccncc4)ccnc23)cc1,3%,2.5µM*,-1%,1%,2%
CN1CCS/C1=C/C=C1\SC(=S)N(CC(=O)O)C1=O,181%,16µM*,2%,-20%,-6%
CC(=O)c1ccc(NC(=O)C2=CC(c3ccc(C)cc3)=NS(=O)(=O)N2C)cc1,·,-16%,·,-19%,3%
O=C(Nc1cc(C(=O)Nc2ccc(S(=O)(=O)O)cc2S(=O)(=O)O)cc(C(=O)Nc2ccc(S(=O)(=O)O)cc2S(=O)(=O)O)c1)Nc1cc(C(=O)Nc2ccc(S(=O)(=O)O)cc2S(=O)(=O)O)cc(C(=O)Nc2ccc(S(=O)(=O)O)cc2S(=O)(=O)O)c1,117%,?,?,-6%,14µM*
FC(F)(F)c1ccc2c(c1)n(Cc1ccccc1)c1[n+]2CCCCC1,-36%,-10%,-8%,-9%,-3%
CC(=O)N1c2ccc(S(=O)(=O)NCc3ccc(Cl)cc3)cc2CC1C (stereo not drawn),·,-5%,·,-10%,1%
C=CCn1c(SCC(=O)c2ccc(O)c(O)c2)nnc1-c1cccnc1,-6%,?,3.5µM*,-21%,-8%
Cc1ccc(/C=C/c2onc(C)c2S(=O)(=O)N2CCC(C(=O)NCc3ccc(N(C)C)cc3)CC2)cc1,·,8%,·,-19%,1%
c1ccc2c(-c3csc(-c4ccncc4)n3)c[nH]c2c1,14%,3.2µM*,-6%,13µM*[quencher],-6%
O=C(O)CCCNc1cc(N2CCC3(CC2)OCCO3)c2noc3c2c1C(=O)c1ccccc1-3,126%,25µM*,?,?,?
C/C(=N\Nc1cccc([N+](=O)[O-])c1)c1ccccc1O,5%,?,-8%,5µM*[quencher],?
O=C(Nc1ccc(N2CCCC2)cc1)c1cccc(F)c1,-3%,13µM*,-7%,?,?
CCOc1ccc(C(=O)N2CCC(c3nc4ccccc4o3)CC2)cc1,·,?,·,-12%,0%
O=C(Nc1ccc(C(=O)N2CCCCC2)cc1)c1ccc(Br)cc1,9%,-9%,0%,-6%,-2%
CCOc1ccc(NC(=O)c2ccc3nc(Cc4ccccc4)oc3c2)cc1,·,-15%,·,-25%,-12%
